Results reported in PubChem BioAssay (EPA / NIEHS).
The source made the active and inactive calls. Rule for the calls: active = hit-call score of the fitted dose curve at least 0.9, where 1 is the maximum; inactive = score below 0.9.

Assay: ATG_CRE_CIS: Attagene CIS-FACTORIAL HepG2 Assay for human cAMP Responsive Element (CRE) binding protein 3 (AID 2282926)
Details: HepG2 CRE cis-reporter, Attagene multiplexed mRNA; actives raise or lower the signal
Method in brief: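 Readout: fluorescently labelled reporter transcripts resolved by capillary electrophoresis after RT-PCR, taken 24 h post-dosing in transfected HepG2. Endogenous transcription factor activity drives each cis-element reporter; gain or loss of signal fitted relative to DMSO control.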

Compound | outcome | AC50
CNC(=C[N+](=O)[O-])NCCSCc1csc(CN(C)C)n1 | inactive | –
O=C1CCCCCCCCCCCCCC1 | inactive | –
CCCC(=O)OC/C=C(\C)CCC=C(C)C | inactive | –
CCCCCCC(O)CCCCCCCCCCC(=O)OC (centres undefined) | inactive | –
COC(=O)c1ccccc1 | inactive | –
O=C(O)/C=C/C(=O)O | inactive | –
O=S(=O)(O)c1cccc2ccccc12 | inactive | –
C/C=C(\C)C(=O)OCC/C=C\CC | inactive | –
CC/C=C\CC/C=C/C(OCC)OCC | inactive | –
C=CCOCC(CC)(CO)COCC=C | inactive | –
CN1CCCC1 | inactive | –
CCO[Si](CCCN)(OCC)OCC | inactive | –
CCCCCCC1CCC(=O)O1 (centres undefined) | inactive | –
O=[N+]([O-])c1ccccc1C(F)(F)F | inactive | –
CCC(=O)OCc1ccc(OC)cc1 | inactive | –
CCc1cc(C(N)=S)ccn1 | inactive | –
CCC(C)=NO | inactive | –
COc1cccc(OC)c1C(=O)O | inactive | –
C=C1CC[C@H]2C[C@@H]1C2(C)C | – | 26 µM (active)
CCCCCC1CCCC(=O)O1 (centres undefined) | inactive | –

Compound | outcome | AC50
COC(=O)[C@]1(C)CCC[C@@]2(C)[C@H]1CC=C1C=C(C(C)C)CC[C@@H]12 | inactive | –
Cc1cc2nc3c(=O)[nH]c(=O)nc-3n(C[C@H](O)[C@H](O)[C@H](O)CO)c2cc1C | inactive | –
Cc1cc(-n2nc3ccc(Cl)cc3n2)c(O)c(C(C)(C)C)c1 | inactive | –
O=C(OCc1ccccc1)c1ccccc1 | inactive | –
CCCCCCC1CCCC(=O)O1 (centres undefined) | inactive | –
c1ccc(CNc2ncnc3nc[nH]c23)cc1 | inactive | –
NC(=O)c1ccc(N)cc1 | inactive | –
CC(=O)Nc1c(I)c(NC(C)=O)c(I)c(C(=O)O)c1I | inactive | –
CC(C)=CCOC(=O)c1ccccc1 | inactive | –
CC(C)(C)NC(=O)[C@@H]1CN(Cc2cccnc2)CCN1C[C@@H](O)C[C@@H](Cc1ccccc1)C(=O)N[C@H]1c2ccccc2C[C@H]1O | inactive | –
Oc1cccc2ccccc12 | inactive | –
C=CN1CCCCCC1=O | inactive | –
Oc1ccc(Oc2ccccc2)cc1 | inactive | –
CC(=O)CCc1ccccc1 | inactive | –
CNC[C@H](O)[C@@H](O)[C@H](O)[C@H](O)CO | inactive | –
CN(C)c1ccc(C(c2ccccc2)c2ccc(N(C)C)cc2)cc1 | inactive | –
c1ccc2c(c1)Oc1ccccc1S2 | inactive | –
CCCCCC[C@@H](O)C/C=C\CCCCCCCC(=O)O | inactive | –
CC[N+](CC)(CC(=O)Nc1c(C)cccc1C)Cc1ccccc1 (tested in a mixture with another compound) | inactive | –
